Results from PubChem BioAssay (NCATS).
Records with an inconclusive call do not appear. A call without a number means that no potency is given here. The source made the active and inactive calls. Calls follow the shape of the full dose curve.

Assays:
[1] = Primary qHTS for Huh7 cytotoxicity: counterscreen for inhibitors of MERS-S pseudotyped particle cell entry (AID 1479147)
[2] = Primary qHTS for inhibitors of MERS-S pseudo-typed particle cell entry (AID 1479149); also: nearly all actives have a fitted effect of over 60% in size; also: potency is read from the fitted curve at half-maximal effect
[3] = Primary qHTS for Vero E6 cytotoxicity: counterscreen for inhibitors of SARS-S pseudo-typed particle cell entry (AID 1479150)

Row | SMILES | Potency [1] | Potency [2] | Potency [3]
1 | CCN1C(=O)c2ccccc2C1Nc1ccc(OCCN2CCCCC2)cc1 (stereo unspecified) | inactive | inactive | inactive
2 | O=C(O)c1ccccc1Nc1cc(Cl)ccc1C(=O)O | inactive | inactive | inactive
3 | CN1CCN(c2cc3c(cc2F)c(=O)c(C(=O)O)cn3-c2ccc(F)cc2)CC1 | inactive | inactive | inactive
4 | COc1ccc2cc3[n+](cc2c1OC)CCc1cc2c(cc1-3)OCO2 | inactive | 12.6 µM (active) | inactive
5 | COc1ccccc1OC(=O)Oc1ccccc1OC | inactive | inactive | inactive
6 | CCOC(=O)OCC/C(SC(=O)OCC)=C(\C)N(C=O)Cc1cnc(C)nc1N | inactive | inactive | inactive
7 | COc1ccc(C(Cl)=C(c2ccc(OC)cc2)c2ccc(OC)cc2)cc1 | inactive | inactive | inactive
8 | Nc1ccn(C2CO[C@H](CO)O2)c(=O)n1 (stereo partly specified) | inactive | inactive | inactive
9 | CCOCCOC(=O)/C=C/c1ccc(OC)cc1 | inactive | inactive | inactive
10 | CN(C)CCN1C(=O)c2ccccc2N(C)c2ccccc21 | inactive | inactive | inactive
11 | C=CCc1ccccc1OCC(O)CNC(C)C (stereo unspecified) | inactive | inactive | inactive
12 | C[N+]1(C)CCC(=C(c2ccccc2)c2ccccc2)CC1 | inactive | inactive | inactive
